Measurements as given in ChEMBL document CHEMBL5606460, “ASAP - DENV-2 NS2B-NS3 protease fluorescence single point” (2024).
Out of some 2,000 compounds screened, about 110 (5.5%) showed an effect of 50% or more. What follows is part of a selection rich in strong results, with near analogues and random picks from the rest.

Target: Genome polyprotein (dengue virus type 2) (UniProt P29990)
[1] = Thailand/16681/1984, Concentration 25.0 uM, Number of replicates 1.0

## CC(C)COc1ccc(CNC(=O)C2CCN(c3ccc(C=O)cc3)CC2)cc1
[1]
  inhibition: 2.46%

## COC(=O)c1c[nH]c(-c2ccccc2C(=O)Nc2cnn(C)c2)c1
Thailand/16681/1984, Concentration 49.5 uM, Number of replicates 2.0, Standard deviation 4.6959836114984075 %
  inhibition: -3.99%
Thailand/16681/1984, Concentration 99.01 uM, Number of replicates 2.0, Standard deviation 3.634509710514387 %
  inhibition: -4.57%
Thailand/16681/1984, Concentration 198.0 uM, Number of replicates 2.0, Standard deviation 4.5675250537856 %
  inhibition: -3.67%

## CCCN(C[C@H](O)COc1ccccc1C(=O)CCc1ccccc1)C(=O)C1CCN(c2ccc(C=O)cc2)CC1
[1]
  inhibition: 15.7%

## Cc1cc(CO)c2cccc(Cc3ccccc3C(=O)N3CCC(C(=O)O)CC3)c2n1
Thailand/16681/1984, Concentration 49.95 uM, Number of replicates 2.0, Standard deviation 0.622352552136526 %
  inhibition: 0.457%
Thailand/16681/1984, Concentration 99.9 uM, Number of replicates 2.0, Standard deviation 0.7955477281018075 %
  inhibition: 4.68%

## Cc1cc(CO)c2cccc(Cc3cccc(C(=O)N4CC[C@@H](CO)C4)c3)c2n1
Thailand/16681/1984, Concentration 49.95 uM, Number of replicates 2.0, Standard deviation 1.5846275376108605 %
  inhibition: 1.42%
Thailand/16681/1984, Concentration 99.9 uM, Number of replicates 2.0, Standard deviation 0.9371220268229934 %
  inhibition: 23.4%

## Cc1cc(CO)c2cccc(Cc3cccc(C(=O)N4CCC(C(=O)O)CC4)c3)c2n1
Thailand/16681/1984, Concentration 49.95 uM, Number of replicates 2.0, Standard deviation 0.11067239798039237 %
  inhibition: -0.531%
Thailand/16681/1984, Concentration 99.9 uM, Number of replicates 2.0, Standard deviation 0.04599367566818035 %
  inhibition: 2.3%

## Cc1cc(CO)c2cccc(Cc3ccccc3C(=O)N3CC[C@@H](CO)C3)c2n1
Thailand/16681/1984, Concentration 49.95 uM, Number of replicates 2.0, Standard deviation 0.1537915321395842 %
  inhibition: -0.863%
Thailand/16681/1984, Concentration 99.9 uM, Number of replicates 2.0, Standard deviation 0.5490500301245094 %
  inhibition: 3.93%

## Cc1cc(CO)c2cccc(Cc3ccccc3C(=O)N3CCC(CN)CC3)c2n1
Thailand/16681/1984, Concentration 49.95 uM, Number of replicates 2.0, Standard deviation 7.669453256982897 %
  inhibition: 67%
Thailand/16681/1984, Concentration 99.9 uM, Number of replicates 2.0, Standard deviation 4.997502207892192 %
  inhibition: 86.3%

## Cc1cc(CO)c2cccc(Cc3cccc(C(=O)N4CCC(CN)CC4)c3)c2n1
Thailand/16681/1984, Concentration 49.95 uM, Number of replicates 2.0, Standard deviation 0.03521723226612688 %
  inhibition: 98.6%
Thailand/16681/1984, Concentration 99.9 uM, Number of replicates 2.0, Standard deviation 0.007908771829372243 %
  inhibition: 98.5%

## O=Cc1ccc(N2CCC(C(=O)NC3CN(C(c4ccccc4)c4ccccc4)C3)CC2)cc1
[1]
  inhibition: 2.62%

## CC(C)N(C[C@H](O)COc1ccc(CC(N)=O)cc1)C(=O)C1CCN(c2ccc(C=O)cc2)CC1
[1]
  inhibition: 13.4%

## Cc1ccc(S(N)(=O)=O)c(NCc2ccc(N3CCN(C)CC3)cc2)c1
Thailand/16681/1984, Concentration 49.5 uM, Number of replicates 2.0, Standard deviation 0.9591550294519122 %
  inhibition: -0.337%
Thailand/16681/1984, Concentration 99.01 uM, Number of replicates 2.0, Standard deviation 0.6629248720953049 %
  inhibition: 1.24%
Thailand/16681/1984, Concentration 198.0 uM, Number of replicates 2.0, Standard deviation 0.09920698004573132 %
  inhibition: 1.03%

## CCc1ccc(CN(CC(C)C)C(=O)C2CCN(c3ccc(C=O)cc3)CC2)cc1
[1]
  inhibition: 13.3%

## O=Cc1ccc(N2CCC(C(=O)Nc3ccccc3Sc3ccccc3)CC2)cc1
[1]
  inhibition: 12.1%

## O=C(c1cc(Cl)ccc1NS(=O)(=O)c1ccc(Oc2ccccc2Cl)cc1)N1CCC[C@H](O)C1
Thailand/16681/1984, Concentration 49.5 uM, Number of replicates 2.0, Standard deviation 1.2236693461292836 %
  inhibition: 22.2%
Thailand/16681/1984, Concentration 99.01 uM, Number of replicates 2.0, Standard deviation 0.043163767671764885 %
  inhibition: 86.9%
Thailand/16681/1984, Concentration 198.0 uM, Number of replicates 2.0, Standard deviation 0.0596286869236367 %
  inhibition: 96.8%

## COC1CN(C(=O)c2cc(Cl)ccc2NS(=O)(=O)c2ccc(Oc3ccccc3Cl)cc2)C1
Thailand/16681/1984, Concentration 49.5 uM, Number of replicates 2.0, Standard deviation 0.43340110085934463 %
  inhibition: 13.9%
Thailand/16681/1984, Concentration 99.01 uM, Number of replicates 2.0, Standard deviation 0.8668022017186893 %
  inhibition: 27.6%
Thailand/16681/1984, Concentration 198.0 uM, Number of replicates 2.0, Standard deviation 1.1631532151634014 %
  inhibition: 43.9%

## CNC(=O)c1cc(Cl)ccc1NS(=O)(=O)c1cccc(Oc2ccccc2)c1
Thailand/16681/1984, Concentration 49.5 uM, Number of replicates 2.0, Standard deviation 1.273206391645472 %
  inhibition: 8.45%
Thailand/16681/1984, Concentration 99.01 uM, Number of replicates 2.0, Standard deviation 0.33776821571418564 %
  inhibition: 23.8%
Thailand/16681/1984, Concentration 198.0 uM, Number of replicates 2.0, Standard deviation 0.06600533651594093 %
  inhibition: 89.9%

## O=C(c1cc(Cl)ccc1NS(=O)(=O)c1ccc(Oc2ccccc2Cl)cc1)N1CCCC1
Thailand/16681/1984, Concentration 49.5 uM, Number of replicates 2.0, Standard deviation 0.3065647121254482 %
  inhibition: 37.4%
Thailand/16681/1984, Concentration 99.01 uM, Number of replicates 2.0, Standard deviation 0.3046576515240273 %
  inhibition: 55.4%
Thailand/16681/1984, Concentration 198.0 uM, Number of replicates 2.0, Standard deviation 0.40716687929743567 %
  inhibition: 69%

## CNC(=O)c1cc(Cl)ccc1NS(=O)(=O)c1cccc(S(N)(=O)=O)c1
Thailand/16681/1984, Concentration 49.5 uM, Number of replicates 2.0, Standard deviation 0.4003966624337367 %
  inhibition: 1.73%
Thailand/16681/1984, Concentration 99.01 uM, Number of replicates 2.0, Standard deviation 1.0615056375609497 %
  inhibition: 3.26%
Thailand/16681/1984, Concentration 198.0 uM, Number of replicates 2.0, Standard deviation 0.04640199433655389 %
  inhibition: 5.28%

## CNC(=O)c1cc(Cl)ccc1NS(=O)(=O)c1ccc(F)c(C(=O)N2CCCC2)c1
Thailand/16681/1984, Concentration 49.5 uM, Number of replicates 2.0, Standard deviation 0.7714528805703116 %
  inhibition: -4.6%
Thailand/16681/1984, Concentration 99.01 uM, Number of replicates 2.0, Standard deviation 1.6986403894371052 %
  inhibition: -2.1%
Thailand/16681/1984, Concentration 198.0 uM, Number of replicates 2.0, Standard deviation 1.4542094148600992 %
  inhibition: 1.16%

## NC(=O)c1ccccc1NS(=O)(=O)c1ccc(Oc2ccccc2Cl)cc1
Thailand/16681/1984, Concentration 49.5 uM, Number of replicates 2.0, Standard deviation 0.6673279112123895 %
  inhibition: 5.67%
Thailand/16681/1984, Concentration 99.01 uM, Number of replicates 2.0, Standard deviation 2.0636931261780913 %
  inhibition: 38.8%
Thailand/16681/1984, Concentration 198.0 uM, Number of replicates 2.0, Standard deviation 0.3870011295715193 %
  inhibition: 81.3%

## CCc1cccc(S(=O)(=O)Nc2ccc(Cl)cc2C(=O)NC)c1
Thailand/16681/1984, Concentration 49.5 uM, Number of replicates 2.0, Standard deviation 0.31892086155653854 %
  inhibition: 0.409%
Thailand/16681/1984, Concentration 99.01 uM, Number of replicates 2.0, Standard deviation 0.4824817381530084 %
  inhibition: 0.666%
Thailand/16681/1984, Concentration 198.0 uM, Number of replicates 2.0, Standard deviation 0.7239504320191382 %
  inhibition: 1.73%
